Screening results from PubChem.
Most compounds without a hit are left out; they make up all but 0.74% or so of the library.
APE1 inh: inhibitors of human APE1 endonuclease; Potency, µM (highest dose often 65.8 µM), inactives show top-dose activity change, negative = inhibition, most hits filed as inhibitors; P27695; hit rate 0.35% among 350,000; recombinant APE1, TAMRA/BHQ-2 abasic DNA cleavage fluorescence; AID 2517;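 also: plate controls were vehicle for no effect and reference inhibitor for full effect; nearly all actives have a fitted effect of over 55% in size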
Target sequence (P27695 whole entry, looked up): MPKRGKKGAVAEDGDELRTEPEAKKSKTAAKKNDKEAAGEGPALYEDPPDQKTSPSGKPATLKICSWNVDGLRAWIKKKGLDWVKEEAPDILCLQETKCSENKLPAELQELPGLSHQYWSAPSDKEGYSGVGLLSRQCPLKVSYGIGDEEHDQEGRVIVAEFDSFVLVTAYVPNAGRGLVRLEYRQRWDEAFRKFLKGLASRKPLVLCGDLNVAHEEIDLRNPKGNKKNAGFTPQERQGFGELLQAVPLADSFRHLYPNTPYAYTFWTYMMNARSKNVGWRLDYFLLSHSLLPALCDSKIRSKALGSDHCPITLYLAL
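Readout is kinetic fluorescence (ex 525, em 598 nm) from cleavage of 50 nM TAMRA/BHQ-2 THF abasic duplex by 0.75 nM APE1, compound added 15 min beforehand at RT.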
BLM inh: blocks DNA unwinding by human BLM helicase; Potency, µM (highest dose often 56.1 µM), for inactives: at the highest dose activity change, negative = inhibition, actives largely listed as inhibitors; recombinant BLM DNA unwinding, fluorescence dequenching; P54132; hit rate 0.2% among 350,000; AID 2528;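 also: plate controls were vehicle for no effect and no enzyme for full effect; nearly all actives have a fitted effect of over 35% in size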
PGK inhibitor: T. brucei PGK inhibition. P07378. PGK/GAPDH coupled, Kinase-Glo luminescence, 60 min. Potency, µM (titrated, usually from 57.5 µM), without a hit: at the highest dose activity change, negative = inhibition, hits mostly inhibitors. hit rate 0.043% among 380,000. AID 602233; also: nearly all actives have a fitted effect of over 60% in size
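Luminescent ATP detection (Kinase-Glo Plus) follows a 60-minute room-temperature incubation, with wells lacking PGK as controls. Buffer: 100 mM TEA (pH 7.6), 5 mM MgCl2, 0.01% Tween-20. Coupling enzyme GAPDH (100 nM final) supplies unstable 1,3-BPG in-well.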
RECQ1 inh: inhibitors of human RECQ1 DNA helicase; P46063; RECQ1 DNA unwinding, red fluorescence kinetic read; Potency, µM (titrated, usually from 57.3 µM), for the others: top-dose activity, negative = inhibition, most hits filed as inhibitors; hit rate 0.54% among 240,000; AID 2549;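 also: plate controls were vehicle for no effect and no enzyme for full effect; nearly all actives have a fitted effect of over 30% in size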
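RECQ1T1 50 nM; forked duplex (20 bp + 30-nt ss tails) 200 nM, ATP 2 mM final; pH 8.0, 2 mM MgCl2, 2.5 ug/ml poly(dI-dC); 15 min compound preincubation; discontinuous kinetic read over 2 h at RT.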
FEN1 inhibitor: human FEN1 inhibition | Recombinant FEN1 flap cleavage, fluorescence, 15 min | Potency, µM (doses to about 114 µM), for inactives: at the highest dose activity change, negative = inhibition, most hits filed as inhibitors | P39748 | hit rate 0.35% among 390,000; also: nearly all actives have a fitted effect of over 65% in size
Target sequence (P39748 whole entry, looked up): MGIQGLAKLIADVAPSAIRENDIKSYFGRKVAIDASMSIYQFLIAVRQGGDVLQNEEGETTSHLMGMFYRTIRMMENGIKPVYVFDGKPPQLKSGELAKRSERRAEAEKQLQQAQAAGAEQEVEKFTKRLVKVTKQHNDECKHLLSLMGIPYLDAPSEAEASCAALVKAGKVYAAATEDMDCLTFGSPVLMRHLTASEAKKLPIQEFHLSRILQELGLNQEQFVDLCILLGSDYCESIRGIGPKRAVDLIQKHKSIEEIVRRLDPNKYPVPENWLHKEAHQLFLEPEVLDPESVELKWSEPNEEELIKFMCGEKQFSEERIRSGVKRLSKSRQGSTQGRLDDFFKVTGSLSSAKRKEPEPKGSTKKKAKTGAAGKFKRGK
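Read-out was taken twice, immediately and after 15 min, following addition of 50 nM substrate to 10 nM FEN1 that had sat with test compound for 15 min at room temperature. Curves came from a four-parameter Hill model.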
Numbers without * were called inactive; i = inactive; ? = inconclusive; · = no result given; ! = a repeat was not active; [ ] = dose if it differs, or a comment. Calls follow the shape of the dose curve; as a rule, active = well fitted curve in the direction sought with a large enough effect; inconclusive = small, poorly fitted or top-dose-only effect, or another doubt; inactive = no such curve, though single readings can be large; an effect the other way counts as inactive or inconclusive. Unless noted, % is scaled to controls: 0 for no effect and ±100 for the full control effect; potency is read from the fitted curve at half-maximal effect.

SMILES	APE1 inh	BLM inh	PGK inhibitor	RECQ1 inh	FEN1 inhibitor
COc1ccc(/C=C/c2ccc3ccccc3[n+]2C)cc1OC	17.4%	1.4%	-2.4%	·	-15.4%
O=S(=O)(Nc1c(S(=O)(=O)c2ccccc2)c2nc3ccccc3nc2n1C1CCCCC1)c1ccccc1	14.7%	10µM*	-4.0%	-10.4%	-16.2%
c1cc2c(cc1C1=NNC(=NC3CC3)SC1)OCCO2	-4.1%	-0.7%	12.6µM*	-4.2%	14.0%
CCc1nnc(NC(=O)CN2CCN(CC)CC2)s1	36.9%	-2.4%	i	·	-4.0%
CCOc1nc2cnccc2n(CC(=O)Nc2cccc(C)c2C)c1=O	28.9%	2.6%	-4.2%	·	-0.1%
O=C(CSc1nnc(SCc2ccccc2)s1)N/N=C/c1ccc(C(=O)O)cc1	-2.9%	-3.0%	-0.6%	-1.5%	1.9%
CCC(=O)OCCNc1cc(Sc2nc3ccccc3[nH]2)c2nonc2c1[N+](=O)[O-]	?	-3.5%	-10.1%	-17.5%	-23.3%
COc1cc(OC)cc(C(=O)NCC(=O)OCC(=O)N2c3ccccc3NC(=O)C2(C)C)c1	4.8%	-5.5%	-6.7%	-2.4%	1.4%
CN1CCc2nc3sc(C(=O)Nc4cccc(C#N)c4)c(N)c3cc2C1	·	-6.4%	·	·	39.8µM*
Cc1cc(NC(=O)c2cc(-c3ccc(Br)cc3)on2)no1	-2.8%	-1.5%	i	-2.7%	-1.1%
CN1CCOc2ccc(S(=O)(=O)NCCc3ccc(Cl)cc3)cc21	-1.2%	-7.6%	-2.7%	·	-24.9%
CCOc1[nH]c(/N=C/c2ccco2)c(C#N)c1C#N	?	-4.4%	-0.6%	i	-9.7%
Cc1ccccc1C(=O)Nc1cccc(OCc2cc(=O)n3cccc(C)c3n2)c1	·	-7.1%	1.0%	·	18.7%
Cc1cc(C(=O)O)ccc1-c1ccc(/C=C2\SC(=O)N(CC(=O)Nc3ccc4c(c3)OCO4)C2=O)o1	6.7µM*	11.2µM*	·	·	·
C[C@@H]1Cc2c(O)c(O)cc(O)c2C(=O)O1	?	0.6%	-18.8%	i	56.2µM*
Cc1nc(-c2cc(C#N)c(Sc3cccc(C(F)(F)F)c3)nc2C)cs1	-3.8%	-3.7%	-6.9%	-1.1%	13.7%
CCc1ccc(/C(C)=N/NC(=O)CNC(=O)/C=C/c2ccco2)cc1	·	·	14.1µM*	·	44.7µM*
COc1ccc(CCN2C(=O)NC(NC(C)=O)(C(F)(F)F)C2=O)cc1OC (stereo not given)	15.0%	3.7%	-7.1%	1.0%	12.4%
O=C(C[n+]1ccc(C(=O)N/N=C/c2ccc(OCc3ccccc3)cc2)cc1)c1ccccc1	?	35.5µM*	-3.5%[11.5 µM]	-12.3%	-18.6%
CCC(=O)/C=C1/Sc2ccccc2N1CC	-6.3%	6.7%	-2.1%	i	-9.4%
COc1ccccc1NC(=O)Nc1ccc(Cl)c(S(=O)(=O)Nc2ccccc2OC)c1	33.1%	-7.5%	5.4%	-16.3%	-11.2%
CCCC[n+]1c2ccccc2cc2ccccc21	-22.3%	-4.3%	1.7%	·	79.4µM*
O=c1ccc2ccc(O)c(O)c2o1	12.6µM*	·	·	i	7.52µM*
CCOc1cc(C(N)=O)cc(Cl)c1OCc1ccccc1	?	-10.6%	4.0%	i	-19.9%
CCOc1ccc(/C=C2/SC(=S)N(C(C(=O)O)c3ccccc3)C2=O)cc1OCC (stereo not given)	3.0%	-6.7%	-6.2%	22.4µM*	-1.9%
SMILES	APE1 inh	BLM inh	PGK inhibitor	RECQ1 inh	FEN1 inhibitor
COc1c(O)cc2c(c1O)C1OC(CO)C(O)[C@H](O)[C@H]1OC2=O (stereo not given in full)	15.9%	3.5%	·	-10.5%	·
C=CC1=C(C)C2=NC1=CC1=NC(=CC3=NC(=CC4=NC(=C2)C(C)=C4CCC(=O)O)C(CCC(=O)O)=C3C)C(C=C)=C1C.[Zn]	4.47µM*	35.5µM*	·	12.6µM*	·
CC(C)c1onc(C(=O)Nc2sc3c(c2C#N)CCC3)c1[N+](=O)[O-]	?	-14.9%	i	39.8µM*	-0.3%
O=C(CCCOc1ccc(Cl)cc1Cl)Nc1ccncc1	28.2µM*	-0.9%	-0.9%	-5.7%	-12.9%
CC(CCc1ccc(O)cc1)NCCc1ccc(O)c(O)c1 (stereo not given)	-3.2%	2.4%	10.9%	-18.8%	2.1%
COc1ccccc1N1CCN(C(=O)c2cc(-c3ccc4c(c3)OCO4)on2)CC1	6.1%	-0.2%	i	-4.3%	-14.4%
CC1CCC2C(=O)N3C(CCC(C)C3c3ccc(-c4ccco4)cc3)C(=O)N2C1c1ccc(-c2ccco2)cc1 (stereo not given)	3.98µM*	3.55µM*	·	2.51µM*	·
COc1cc(C2NC(=O)NC(C)=C2C(=O)OCc2ccccc2)ccc1O (stereo not given)	1.1%	14.1µM*	i	i	30.6%
COc1cc(/C=C2\SC(=S)N(C(C(=O)O)c3ccccc3)C2=O)ccc1O (stereo not given)	-11.4%	-7.7%	i	22.4µM*	-26.1%
Cc1ccc(CSC2=Nc3ccccc3C3=NC(CCC(=O)NCc4ccco4)C(=O)N23)cc1 (stereo not given)	-2.7%	-7.6%	-9.1%	-13.4%	-7.5%
Cc1ccc(C(=O)N/N=C/c2cccc(OC(=O)/C=C/c3ccco3)c2)cn1	14.1µM*	-27.5%	-6.9%	?	-1.0%
COc1cc(/C=C2\SC(=S)N(NC(=O)c3cccc(O)c3)C2=O)ccc1O	17.0%	-16.6%	-14.1%	·	?
CC(C)Cn1c(-c2cccs2)nc2nc3ccccc3nc21	6.6%	0.7%	3.1%	11.5%	-21.4%
COc1cc(OC)c(/C=C/c2ccc3ccccc3[n+]2C)c(OC)c1	·	·	·	·	25.1µM*
Cc1ccc(O)c(N=Nc2ccccc2)n1	1.1%	-1.7%	15.8µM*	-1.5%	-5.4%
Cc1ccc(/C=C/C2=Cc3c(sc(NC(=O)CSc4n[nH]c(N)n4)c3C#N)C(C)(C)C2)o1	-7.3%	?	·	20µM*	·
Cc1ccc(CNC(=O)c2sc3nc(-c4ccccc4)cn3c2C)cc1	·	0.5%	-1.9%	·	89.1µM*
O=C(O)C1Nc2c(cccc2C(F)(F)F)C2C=CCC12 (stereo not given)	16.8µM*	-7.1%	·	·	·
Nc1ccc(C(=O)OCCc2ccccc2)cc1	1.8%	·	i	·	-14.3%
